40 sequences from the OligoGym collection can be followed below.
Also: reference of the scale not given here.

The first assay has as its target TC2N. Nature of the assay: pooled miR-30 sensor sort-seq; sequence = guide strand. The following applies: shRNA.
Take TTATAAATCAACTCTCCCGAGC: the sensor-assay potency score (higher = more potent) was -0.579.

In the case of TTTAATAGCAAATACAAACGTT, the sensor-assay potency score (higher = more potent) is -0.37.

As to TTAAATCACAAACCGATCCATA, the sensor-assay potency score (higher = more potent) is -0.989.

In the case of TTGAAGAAGAACTACTGGGTAC, the sensor-assay potency score (higher = more potent) was -0.298.

Sequence TAGCATTTTGACTATTTGGGAC yielded a sensor-assay potency score (higher = more potent) of -0.206.

Sequence TTACTGTCTGTGTCTCTTGTTG had a sensor-assay potency score (higher = more potent) of -0.31.

TAAAACTGTGATCCAGATCTGT came in with a sensor-assay potency score (higher = more potent) of -0.0159.

In turn, TGAACTGGAAAGTTCTACCTTT had a sensor-assay potency score (higher = more potent) of 0.507.

Take TTAATAGCAAATACAAACGTTT: the sensor-assay potency score (higher = more potent) is -0.542.

In turn, TTACTGTCTTCACTTATCCAAA yielded a sensor-assay potency score (higher = more potent) of -1.52.

Sequence TTACTGTCTCTTTCCACTGGTT had a sensor-assay potency score (higher = more potent) of -0.545.

The target in a further assay is TCEA3. Described as above. As to conditions: shRNA.
In the case of TCTGATGCCATCTTGTCACAGT, the sensor-assay potency score (higher = more potent) was -0.177.

Regarding ATAGGTGCAGTTCTTCTTCTTG, the sensor-assay potency score (higher = more potent) is -0.625.

Regarding ATTAACAGCAACTCCAATCCTG, the sensor-assay potency score (higher = more potent) was found to be 0.388.

For the sequence TTCTTCTTGCATTTGCTGCACT, the sensor-assay potency score (higher = more potent) is -0.468.

Consider TCGATTTCTGATGCCATCTTGT, for which the sensor-assay potency score (higher = more potent) is -0.388.

Sequence TTGGTAGATATGATCTTCGATT showed a sensor-assay potency score (higher = more potent) of -0.766.

As for TCTTGTCACAGTTGACTCCATA, the sensor-assay potency score (higher = more potent) was -0.75.

Turning to TTCCGGTACTTCATGTCCGTGC, the sensor-assay potency score (higher = more potent) stood at 0.146.

Turning to TTGAGGTTGCTTATGCGGCTGC, the sensor-assay potency score (higher = more potent) is -0.208.

Sequence TACTTCATGTCCGTGCTCTTGA came in with a sensor-assay potency score (higher = more potent) of 0.446.

Take TTCTTCTTCTTGCATTTGCTGC: the sensor-assay potency score (higher = more potent) was -0.856.

In the case of TTAACAGCAACTCCAATCCTGG, the sensor-assay potency score (higher = more potent) is -0.797.

Another assay addresses TCEAL1. Described as above. The following applies: shRNA.
AAAGCTTCCTTCTTCAAGCTTA registered a sensor-assay potency score (higher = more potent) of 0.373.

TTATGTTTTCCTACTCCACAAG had a sensor-assay potency score (higher = more potent) of -1.15.

As to TTTTCATCTCTTCTAGCTCATC, the sensor-assay potency score (higher = more potent) was -1.39.

ATCAGTTTGTTTCTTACTCTTT came in with a sensor-assay potency score (higher = more potent) of -0.801.

The sequence TGTATCATCTCCTCATTGCTTA came in with a sensor-assay potency score (higher = more potent) of 0.297.

TTCGGGAGAGTGCTCCACCGGA registered a sensor-assay potency score (higher = more potent) of -1.49.

The sequence TAAATTGCGGGCGAGAACGAGC displayed a sensor-assay potency score (higher = more potent) of -1.13.

In turn, ATTATCATCAGTTTGTTTCTTA had a sensor-assay potency score (higher = more potent) of 0.834.

TTTGTTTCTTACTCTTTTCATC: the sensor-assay potency score (higher = more potent) is -1.09.

TTACTCTTTTCATCTCTTCTAG gave a sensor-assay potency score (higher = more potent) of -0.0336.

In turn, TCATCTCTTCTAGCTCATCTGC yielded a sensor-assay potency score (higher = more potent) of -1.12.

TTCTAGCTCATCTGCTGCCTGT displayed a sensor-assay potency score (higher = more potent) of -0.542.

In a further assay the target is TCEANC2. The assay is described as above. The following applies: shRNA.
Sequence TTGATTTTAACACTTCCCTGGA registered a sensor-assay potency score (higher = more potent) of 0.232.

With TTCACAGTGTGACCTATCCTTG, the sensor-assay potency score (higher = more potent) was -0.944.

The sequence TTACGCATCTTGTTCACAGTGT gave a sensor-assay potency score (higher = more potent) of 0.769.

For TAGAAGGTCTATTTGAATGTTT, the sensor-assay potency score (higher = more potent) is -0.0592.

Regarding TTTCTGAGCATTTTTCCTCAAC, the sensor-assay potency score (higher = more potent) is -1.1.
